Laboratory results published in PubChem BioAssay (NCATS).
Values joined by “and” are separate entries in the source; they are usually repeats but may differ in a detail not shown here. Equal values may be shown once. Inconclusive results are not listed. Entries that show only a call come without a potency. Active and inactive are the calls of the source. Unless noted, calls come from the whole dose curve; as a rule, active = well fitted curve in the direction sought with a large enough effect; inconclusive = small, poorly fitted or top-dose-only effect, or another doubt; inactive = no such curve, though single readings can be large; an effect the other way counts as inactive or inconclusive.

Key:
[1] = Cell Viability - SH-SY5Y (AID 544); settings: SH-SY5Y neuroblastoma cell viability; viability change, negative = cytotoxic: at 92.2 µM (top of the series);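 note: cells exposed to compound for 40 hours; nearly all actives have a fitted effect of over 55% in size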
Summary of the method: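 Cytotoxicity measured via ATP-dependent luciferase luminescence (CellTiter-Glo) following 40 h, 37 °C exposure of 1500 SH-SY5Y cells per well. Concentration-response data were fitted with the standard Hill equation to give AC50.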

[2] = Cellular Toxicity (caspase-3) Jurkat (AID 655); settings: Jurkat caspase-3 activation, luminescence; caspase-3 activation: at 92.2 µM (top of the series), DMSO = 0%, tamoxifen = 100%;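 note: cells exposed to compound for 16 h at 37 °C before reading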
Summary of the method: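 Caspase 3/7 activation is scored as increased luminescence in Jurkat cells cultured with compound for 16 hours in complete medium. AC50 values come from Hill fits of qHTS concentration-response data normalized to DMSO and 100 uM tamoxifen controls.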

[3] = MultiTox-Fluor Cytotoxicity Assay - LYMP1-003 - Live Cells (AID 962);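 note: cells exposed to compound for 16 hours at 37 °C; cytotoxic hits lower the live-cell protease signal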
Summary of the method: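 Live-cell protease activity (GF-AFC substrate, 405/510 nm, 60 min at room temperature) after 16 h, 37 C compound exposure of human lymphoblastoid LYMP1-003 cells; concentration-response fitted to the Hill equation for AC50.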

[4] = Cell Viability - LYMP1-003 - Assay at 24 hr (AID 963)
Summary of the method: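 Concentration-response qHTS: ATP loss measured by CellTiter-Glo luminescence after 24 h compound exposure at 37 C. Cells were LYMP1-003 human lymphoblastoid, 2500 per well. AC50 derived via standard Hill equation modeling.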

[5] = Cell Viability - LYMP1-003 - Assay at 40 hr (AID 964); note: nearly all actives have a fitted effect of over 60% in size
Summary of the method: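 Viability is taken as cellular ATP, read by CellTiter-Glo luminescence after 40 h of compound exposure at 37 C. Cells: human lymphoblastoid line LYMP1-003 at 2500/well; AC50 values derived by Hill-equation fitting of concentration-response data.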

[6] = Cell Viability - LYMP2-003 (AID 965);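 note: cells exposed to compounds for 24 h before reading; nearly all actives have a fitted effect of over 50% in size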
Summary of the method: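 Acute cytotoxicity is scored as a concentration-dependent drop in intracellular ATP, measured by luciferase luminescence in human lymphoblastoid cells treated for 24 hours at 37 C. AC50 values derive from Hill-equation modelling.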

[7] = Cell Viability - LYMP2-004 (AID 966); note: nearly all actives have a fitted effect of over 65% in size
Summary of the method: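 AC50 values come from Hill modelling of concentration-dependent loss of intracellular ATP, measured by CellTiter-Glo luminescence. Human LYMP2-004 lymphoblastoid cells (2500/well) were exposed to compound for 24 h at 37 C.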

[8] = Cell Viability - LYMP2-017 (AID 972); note: nearly all actives have a fitted effect of over 55% in size
Summary of the method: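 CellTiter-Glo luminescence (cellular ATP, 30 min RT) measured cytotoxicity after 24 hr compound treatment at 37 C. Cells were a human lymphoblastoid line, LYMP2-017, plated at 2500/well and incubated 5 hr first; concentration-response fitted with Hill equation for AC50.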

[9] = Cell Viability - LYMP2-019 (AID 973); note: nearly all actives have a fitted effect of over 55% in size
Summary of the method: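 AC50 values come from Hill-equation fits of luminescent intracellular ATP (CellTiter-Glo, 30 min, room temperature) following 24 h compound exposure at 37 C. Cells: LYMP2-019 lymphoblastoid line, 2500 per well, in complete culture medium.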

[10] = Cell Viability - LYMP2-025 (AID 976)
Summary of the method: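 Cytotoxicity read as loss of intracellular ATP (luciferase luminescence) after 24 h compound treatment at 37 C. Uses LYMP2-025 lymphoblastoid cells in 1536-well format; Hill-equation modelling gives AC50; tetraoctylammonium bromide as positive control.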

[11] = Cell Viability - LYMP2-007 (AID 979);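 note: cells exposed to compound for 24 h before reading; nearly all actives have a fitted effect of over 60% in size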
Summary of the method: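 AC50 values come from Hill-equation fits of luminescent intracellular ATP (CellTiter-Glo, 30 min, room temperature) following 24 h compound exposure at 37 C. Cells: LYMP2-007 lymphoblastoid line, 2500 per well, in complete culture medium.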

[12] = Cell Viability - LYMP2-008 (AID 980); note: nearly all actives have a fitted effect of over 60% in size
Summary of the method: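 Cytotoxicity determined from ATP-dependent luciferase luminescence (CellTiter-Glo) following 24 h compound exposure of human lymphoblastoid LYMP2-008 cells at 37 C. Concentration-response data fitted to the Hill equation to give AC50.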

[13] = Cell Viability - LYMP2-012 (AID 982);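 note: cellular ATP by luciferase luminescence where a drop means cytotoxicity; cells exposed to compound for one day before reading; nearly all actives have a fitted effect of over 55% in size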
[14] = Cell Viability - LYMP2-014 (AID 983); note: nearly all actives have a fitted effect of over 50% in size
Summary of the method: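 Intracellular ATP loss, read by luciferase luminescence, measures acute cytotoxicity after 24 h compound exposure of lymphoblastoid LYMP2-014 cells (2500/well, 37 C). Concentration-response data fitted to the Hill equation for AC50.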

[15] = Cell Viability - LYMP2-018 (AID 985); note: nearly all actives have a fitted effect of over 50% in size
Summary of the method: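 Viability read as CellTiter-Glo luminescence (cellular ATP) after 24 hr compound exposure at 37 C of 2500 LYMP2-018 lymphoblastoid cells/well, pre-plated 5 hr. Hill-equation modelling gave AC50.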

[16] = Cell Viability - LYMP1-002 - Assay at 40 hr (AID 994); note: nearly all actives have a fitted effect of over 60% in size
Summary of the method: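 Cytotoxicity was read as loss of cellular ATP (CellTiter-Glo luminescence) after 40 hr compound exposure at 37 C of 2500 LYMP1-002 lymphoblastoid cells per well. Concentration-response data were fitted with the standard Hill equation to give AC50.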

[17] = qHTS assay for small molecule agonists of retinoid X receptor alpha signaling (AID 588544; calls by dose curve); settings: HEK293T RXRa-UAS-bla, beta-lactamase reporter, 18 h; 530 nm emission
[18] = target: Retinoic acid receptor RXR-alpha (Homo sapiens) (UniProt P19793); assay: as above
Retinoic acid receptor RXR-alpha (Homo sapiens), sequence (P19793 whole entry, looked up): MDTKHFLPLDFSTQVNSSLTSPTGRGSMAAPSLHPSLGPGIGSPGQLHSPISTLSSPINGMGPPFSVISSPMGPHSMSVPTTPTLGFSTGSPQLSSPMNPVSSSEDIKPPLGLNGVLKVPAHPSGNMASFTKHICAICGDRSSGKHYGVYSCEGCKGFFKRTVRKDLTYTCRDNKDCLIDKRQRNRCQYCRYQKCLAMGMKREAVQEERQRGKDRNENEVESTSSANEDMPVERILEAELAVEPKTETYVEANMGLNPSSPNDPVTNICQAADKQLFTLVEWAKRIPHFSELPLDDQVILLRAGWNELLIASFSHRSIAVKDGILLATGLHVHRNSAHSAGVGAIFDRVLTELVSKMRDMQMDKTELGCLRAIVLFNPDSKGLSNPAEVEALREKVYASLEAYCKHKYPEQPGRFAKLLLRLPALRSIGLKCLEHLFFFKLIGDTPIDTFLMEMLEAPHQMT

[19] = qHTS assay for small molecule antagonists of retinoid X receptor alpha signaling (AID 588546); settings: HEK293T RXRa-UAS-bla, beta-lactamase ratio, antagonist mode; measured here: W530 green channel, cytotoxicity proxy;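 note: cells stimulated with 9-cis-retinoic acid as agonist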
Summary of the method: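 Beta-lactamase reporter inhibition, read as CCF4 fluorescence ratio (ex 405, em 460/530 nm) after 2 h at RT. HEK293T UAS-bla cells, 2500/well, were stimulated with 9-cis-RA at 500 or 100 nM final alongside test compound for 18 h at 37 C.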

[20] = qHTS assay for small molecule antagonists of the retinoid-related orphan receptor gamma (ROR-gamma) signaling pathway - cell viability counter screen (AID 720652; active = well fitted curve in the direction sought with a large enough effect in the repeat runs; an effect the other way counts as inactive or inconclusive;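 note: CHO reporter cells with doxycycline-induced ROR-gamma expression; compound exposure lasted 16 hr before ATP read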)
Summary of the method: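 Cytotoxicity counter screen: intracellular ATP (CellTiter-Glo luminescence) measured in the doxycycline-induced CHO RORE-luciferase reporter line after 16 hr compound exposure at 37 C, 5% CO2.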

Structure (SMILES) | Potency [1] | caspase-3 activation [2] | outcome [3] | outcome [4] | Potency [5] | Potency [6] | Potency [7] | Potency [8] | Potency [9] | Potency [10] | Potency [11] | Potency [12] | Potency [13] | Potency [14] | Potency [15] | Potency [16] | max response [17] | outcome [18] | max response [19] | Potency [20]
ClC(Cl)c1ccccc1 | inactive | 2.34% (inactive) | inactive | inactive | inactive | inactive | inactive | inactive | inactive | inactive | inactive | inactive | inactive | inactive | inactive | inactive | 1.37% | inactive | 4.33% | inactive
CC(C)[C@]12CC(=O)[C@H](C)[C@H]1C2 | inactive | 0.322% (inactive) | inactive | inactive | inactive | inactive | inactive | inactive | inactive | inactive | inactive | inactive | inactive | inactive | inactive | inactive | -6.67% and -9.54% | inactive | -7.72% and -9.15% | inactive
N#CCCCCC#N | inactive | -0.898% (inactive) | inactive | inactive | inactive | inactive | inactive | inactive | inactive | inactive | inactive | inactive | inactive | inactive | inactive | inactive | 10.4% | inactive | -2.9% | inactive
COc1ccccc1N | inactive | 5.87% (inactive) | inactive | inactive | inactive | inactive | inactive | inactive | inactive | inactive | inactive | inactive | inactive | inactive | inactive | inactive | -8.71% | inactive |  | inactive
c1ccc(OCC2CO2)cc1 (centres undefined) | inactive | 1.63% (inactive) | inactive | inactive | inactive | inactive | inactive | inactive | inactive | inactive | inactive | inactive | inactive | inactive | inactive | inactive | 6.69% | inactive | 6.84% | inactive
OCCBr | inactive | -0.73% (inactive) | inactive | inactive | inactive | inactive | inactive | inactive | inactive | inactive | inactive | inactive | inactive | inactive | inactive | inactive | 1.51% | inactive | 8.33% | inactive
CC[N+](=O)[O-] | inactive | 1.63% (inactive) | inactive | inactive | inactive | inactive | inactive | inactive | inactive | inactive | inactive | inactive | inactive | inactive | inactive | inactive | -9.1% | inactive | -3.61% | inactive
